Measured values published in PubChem BioAssay AID1159580 (chemical genetic matrix, 2015).
Several values for one entry are separate records, joined by “and”; a condition that tells them apart may be missing. Equal values may be shown once. Out of some 5,500 compounds screened, about 2,000 (36%) were called active. Not shown: some 18% with an inconclusive outcome. Rule as the data show it: active = normalized growth mostly below about 0.91 (no sharp cut-off); inconclusive = no clear call, values can overlap the other calls; inactive = mostly above about 0.92. The list shows a part of the results.

Assay: chemical genetic growth profiling, strain panel (AID 1159580);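 also: tested at 20 µM; growth read once vehicle control cultures reached saturation at 30 °C; 1 = growth at the plate median or of vehicle wells; lower values mean less growth of the strain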
Details: S. cerevisiae deletion strains, growth OD

Measured: normalized growth

COc1cc(OC)c2ccc(=O)oc2c1
active: locus YDR195W, strain ref2 1.19 [resistant] | locus YDR392W, strain spt3, stronger effect = lower value 0.736 | locus YER155C, strain BEM2 (second series), stronger effect = lower value 0.661 | locus YGL240W, strain doc1, stronger effect = lower value 0.868
inactive: locus YAL013W, strain DEP1, stronger effect = lower value 1.01 | locus YAL021C, strain ccr4, stronger effect = lower value 1 | locus YAL026C, strain drs2, stronger effect = lower value 0.964 | locus YAL030W, strain snc1, stronger effect = lower value 0.976 | locus YBL061C, strain skt5, stronger effect = lower value 0.966 | locus YBR009C, strain hhf1, stronger effect = lower value 0.935 | locus YBR021W, strain FUR4, stronger effect = lower value 0.949 | locus YBR023C, strain chs3, stronger effect = lower value 0.964 | locus YBR171W, strain sec66, stronger effect = lower value 0.972 | locus YBR229C, strain ROT2, stronger effect = lower value 1.01 | locus YBR231C, strain swc5, stronger effect = lower value 0.963 | locus YBR279W, strain paf1, stronger effect = lower value 0.973 | locus YCL011C, strain gbp2, stronger effect = lower value 0.962 | locus YCL016C, strain dcc1, stronger effect = lower value 0.968 | locus YCL029C, strain bik1, stronger effect = lower value 1 | locus YCL061C, strain MRC1, stronger effect = lower value 0.974 | locus YCL069W, strain vba3, stronger effect = lower value 0.992 | locus YCR088W, strain abp1, stronger effect = lower value 0.984 | locus YDL005C, strain med2, stronger effect = lower value 0.987 | locus YDL035C, strain GPR1, stronger effect = lower value 0.99 | locus YDL040C, strain nat1, stronger effect = lower value 0.974 | locus YDL074C, strain BRE1, stronger effect = lower value 0.979 | locus YDL101C, strain DUN1, stronger effect = lower value 1.01 | locus YDL134C, strain PPH21, stronger effect = lower value 0.992 | locus YDL185W, strain tfp1, stronger effect = lower value 0.982 | locus YDL192W, strain arf1, stronger effect = lower value 0.988 | locus YDR001C, strain nth1, stronger effect = lower value 0.975 | locus YDR069C, strain doa4, stronger effect = lower value 0.951 | locus YDR101C, strain arx1, stronger effect = lower value 0.994 | locus YDR137W, strain rgp1, stronger effect = lower value 0.922 | locus YDR150W, strain NUM1, stronger effect = lower value 1 | locus YDR159W, strain sac3, stronger effect = lower value 0.971 | locus YDR162C, strain NBP2, stronger effect = lower value 1 | locus YDR297W, strain sur2, stronger effect = lower value 0.978 | locus YDR318W, strain mcm21, stronger effect = lower value 1 | locus YDR334W, strain swr1, stronger effect = lower value 0.962 | locus YDR335W, strain msn5, stronger effect = lower value 0.974 | locus YDR388W, stronger effect = lower value 1.01 | locus YDR502C, strain sam2, stronger effect = lower value 0.989 | locus YEL003W, strain gim4, stronger effect = lower value 0.973 | locus YEL037C, strain rad23, stronger effect = lower value 0.961 | locus YEL061C, strain CIN8 (second series), stronger effect = lower value 0.964 | locus YEL061C, strain CIN8, stronger effect = lower value 1 | locus YER015W, strain faa2, stronger effect = lower value 0.973 | locus YER016W, strain bim1, stronger effect = lower value 0.975 | locus YER110C, stronger effect = lower value 0.983 | locus YER111C, strain swi4, stronger effect = lower value 0.965 | locus YER155C, strain BEM2, stronger effect = lower value 0.999 | locus YER167W, strain BCK2, stronger effect = lower value 1.02 | locus YFR010W, strain ubp6, stronger effect = lower value 0.951 | locus YGL078C, strain dbp3, stronger effect = lower value 0.995 | locus YGL086W, strain mad1, stronger effect = lower value 1 | locus YGL167C, strain pmr1, stronger effect = lower value 0.965 | locus YGL173C, strain kem1, stronger effect = lower value 0.945 | locus YGL227W, strain vid30, stronger effect = lower value 0.974 | locus YGL248W, strain PDE1, stronger effect = lower value 1.01 | locus YGL253W, strain hxk2, stronger effect = lower value 0.974 | locus YGR078C, strain PAC10, stronger effect = lower value 0.989 | locus YGR135W, strain pre9, stronger effect = lower value 0.977 | locus YGR229C, strain SMI1, stronger effect = lower value 0.993 | locus YGR252W, strain gcn5, stronger effect = lower value 0.846 | locus YHR013C, strain ard1, stronger effect = lower value 0.944 | locus YHR027C, strain rpn1, stronger effect = lower value 0.981 | locus YHR030C, strain SLT2, stronger effect = lower value 1.01 and 0.997 | locus YHR079C, strain IRE1 (second series), stronger effect = lower value 1.01 | locus YHR079C, strain IRE1, stronger effect = lower value 0.989 | locus YHR094C, strain hxt1, stronger effect = lower value 1 | locus YHR129C, strain ARP1, stronger effect = lower value 1.01 | locus YHR142W, strain chs7, stronger effect = lower value 0.955 | locus YHR200W, strain rpn10, stronger effect = lower value 0.988 | locus YIL066C, strain RNR3, stronger effect = lower value 1.01 | locus YIL073C, strain SPO22, stronger effect = lower value 0.982 | locus YIL125W, strain kgd1, stronger effect = lower value 1 | locus YIR030C, strain dcg1, stronger effect = lower value 1 | locus YJL092W, strain hpr5, stronger effect = lower value 0.972 | locus YJL095W, strain BCK1 (second series), stronger effect = lower value 0.98 | locus YJL095W, strain BCK1, stronger effect = lower value 0.985 and 1.01 | locus YJL115W, strain asf1, stronger effect = lower value 0.969 | locus YJL129C, strain trk1, stronger effect = lower value 0.995 | locus YJL134W, strain LCB3, stronger effect = lower value 1.01 | locus YJL154C, strain vps35, stronger effect = lower value 0.984 | locus YJL164C, strain tpk1, stronger effect = lower value 0.962 | locus YJL166W, strain qcr8, stronger effect = lower value 0.945 | locus YJL168C, strain set2, stronger effect = lower value 1 | locus YJL187C, strain SWE1 (second series), stronger effect = lower value 1.01 | locus YJL187C, strain SWE1, stronger effect = lower value 0.97 | locus YJR043C, strain POL32, stronger effect = lower value 0.993 | locus YJR066W, strain TOR1, stronger effect = lower value 0.958
